“And” between values parts separate entries of the source, which are not always exact repeats. Identical values can stand only once. Records with an inconclusive call do not appear. A call without a number means that no potency is given here. Unmarked numbers belong to inactive results. The source made the active and inactive calls. The call rests on the fitted dose curve; in most records, active means well fitted activation curve with a large enough effect in the signal ratio, with a control signal flat; inconclusive means small, poorly fitted or top-dose-only effect, or a change in a side signal; inactive means flat fitted curve, though single readings scatter; the % refers to the signal ratio.
Potency means the concentration at half of the fitted maximal effect.

Thyrotropin receptor (Homo sapiens), sequence (P16473 whole entry, looked up): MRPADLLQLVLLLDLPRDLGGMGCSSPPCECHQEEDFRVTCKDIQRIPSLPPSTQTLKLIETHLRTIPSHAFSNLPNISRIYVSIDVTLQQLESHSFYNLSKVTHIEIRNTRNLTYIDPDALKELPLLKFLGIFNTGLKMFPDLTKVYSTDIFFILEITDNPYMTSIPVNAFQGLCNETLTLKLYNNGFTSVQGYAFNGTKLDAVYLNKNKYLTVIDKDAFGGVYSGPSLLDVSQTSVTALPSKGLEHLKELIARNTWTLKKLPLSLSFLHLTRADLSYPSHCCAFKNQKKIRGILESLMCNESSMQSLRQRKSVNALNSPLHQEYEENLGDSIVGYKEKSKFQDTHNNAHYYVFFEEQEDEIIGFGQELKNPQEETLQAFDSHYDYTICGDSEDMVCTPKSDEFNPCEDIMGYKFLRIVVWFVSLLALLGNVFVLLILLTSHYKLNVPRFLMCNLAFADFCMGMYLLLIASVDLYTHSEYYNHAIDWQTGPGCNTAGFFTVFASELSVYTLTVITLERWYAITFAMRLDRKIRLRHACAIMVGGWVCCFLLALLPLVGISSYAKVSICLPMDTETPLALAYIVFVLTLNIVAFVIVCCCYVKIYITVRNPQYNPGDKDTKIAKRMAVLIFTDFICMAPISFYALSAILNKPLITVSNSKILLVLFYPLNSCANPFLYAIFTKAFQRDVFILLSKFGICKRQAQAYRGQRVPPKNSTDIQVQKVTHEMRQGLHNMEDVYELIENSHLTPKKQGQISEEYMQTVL

The experiment concerns the target Thyrotropin receptor (Homo sapiens) (UniProt P16473). Briefly: Secondary Concentration-Response Assay for Agonists of the Thyroid Stimulating Hormone Receptor: HTRF Activity Detection.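 On activation: HEK 293 cells stably expressing human TSHR with RO 20-1724 phosphodiesterase inhibitor.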 The conditions noted are these: HEK293-TSHR cells, cAMP HTRF ratio, 30 min; series mostly up to 91.7 µM. The source says: NIH Chemical Genomics Center [NCGC]
NIH Molecular Libraries Screening Centers Network [MLSCN]
PI Name: Dr. Marvin Gershengorn, NIH
Confirmation of Thyroid Stimulating Hormone Receptor Agonists
TSH is an alpha/beta heterodimeric glycoprotein hormone secreted from the anterior pituitary gland which belongs to the glycoprotein hormone family. The actions of TSH are mediated by a seven-transmembrane receptor, which upon TSH binding couples preferentially to the G-alpha (s) protein (Gs), resulting in activation of adenylate cyclase and increase in cyclic adenosine 3', 5' monophosphate (cAMP). The TSH receptor (THSR) is mainly expressed in thyroid follicular cells and regulates their growth and function. Recombinant TSH is used to activate TSHR in patients with thyroid cancer receiving thyroid hormone suppression therapy and to screen for residual tumor after surgery, but it is expensive and must be administered intramuscularly. An orally active small molecule TSHR agonist would serve as an invaluable research tool for studying TSHR pharmacology and physiology, and would have multiple advantages in therapeutic settings. However, no selective small molecule agonist of the TSH receptor exists, and no small molecule screen for TSHR agonists has ever been reported.
A confirmatory assay of putative TSHR agonists was conducted on a different TSHR transfected HEK 293 cell line, using an orthogonal detection technology to measure cAMP stimulation: antibody-based Homogeneous Time Resolved Fluorescence (HTRF).
NCGC Assay Protocol Summary:
Homogeneous Time Resolved Fluorescence (HTRF) cAMP Assay. HEK 293 cells stably transfected with a vector containing the TSHR and maintained under hygromycin selection were obtained from the laboratory of Dr. Marvin Gershengorn. Compounds were assayed using a HTRF cAMP detection kit (Cisbio) on the TSHR transfected cell line. Briefly, 750 cells were plated in 2.5 ul/well of complete media (DMEM containing 10 % FCS, and 100 uM RO 20-1724) in 1536 well solid bottom white plates and 23 nl/well compound in DMSO solution or controls was added. Following 30 minute incubation at room temperature, 2.5 ul/well of labeled d2 cAMP and 2.5 ul/well of anti-cAMP antibody (both diluted 1:20 in lysis buffer) were added to each well using a flying reagent dispenser (Aurora Discovery, San Diego) . Plates were measured using the Envision plate reader (PerkinElmer, Boston, MA) with excitation at 330 nm and emissions of 615 nm and 660 nm.
Keywords: Thyroid-stimulating hormone TSH, TSHR, TSHR agonist, quantitative high throughput screening, qHTS, HTS, probe identification, CNG, cAMP, cyclic nucleotide gated ion channel PubChem
For `COc1ccc(C2Nc3ccccc3C(=O)N2Cc2ccco2)cc1COc1c(C)cccc1C` (stereo not given), the Potency result is “inactive”. On the same count and under the same terms, the entry for `CCN(CC)CCN1C(=O)c2ccccc2NC1c1ccc(F)cc1` (stereo not given) is “inactive”; for `COc1ccc(C2Nc3ccccc3C(=O)N2Cc2ccccc2)cc1Oc1ccc(NC(C)=O)cc1` (stereo not given) it is “inactive”.

With `COc1ccc(C2Nc3ccccc3C(=O)N2Cc2ccccc2)cc1COc1ccc(NC(C)=O)cc1` (stereo not given), the Potency is 7.08 µM (active) and 3.55 µM (active). Regarding `COC(=O)c1cc(C(=O)OC)cc(N2C(=O)CC(Sc3nc(C)cc(C)n3)C2=O)c1` (stereo not given), the activation is -0.898% [at 0.00035 µM]. With `O=C1c2ccccc2N2C(=O)c3ccccc3C2N1Cc1ccco1` (stereo not given), the Potency entry is “inactive”. Same read-out and setting: in the case of `CCOc1cc(C2Nc3ccccc3C(=O)N2c2ccccc2)ccc1O` (stereo not given) it was “inactive”. With `CC1CCN(S(=O)(=O)c2cccc(C(=O)Nc3ccccn3)c2)CC1`, the activation was 0.1% [at 0.00035 µM]. For `COc1ccc(C2Nc3ccccc3C(=O)N2CCCN(C)C)cc1COc1ccc(NC(C)=O)cc1` (stereo not given), the Potency result was “inactive”. In the case of `COc1ccc(C2Nc3ccccc3C(=O)N2c2ccc(Cl)cc2)cc1Cn1cc([N+](=O)[O-])cn1` (stereo not given), the Potency entry was “inactive”.

Consider `COc1cccc(-c2nc(SC)nc3sc(C(=O)NC(C)(C)C)c(N)c23)c1`, for which the Potency entry was “inactive”. Consider `COc1ccc(C2Nc3ccccc3C(=O)N2c2ccccc2)cc1Cn1cc([N+](=O)[O-])cn1` (stereo not given), for which the Potency entry is “inactive”. The same measure, in the same setting: the entry for `COc1cc(C2Nc3ccccc3C(=O)N2c2ccccc2)ccc1O` (stereo not given) is “inactive”; for `CC(=O)Nc1ccc(C2Nc3ccccc3C(=O)N2C2CCCCC2)cc1` (stereo not given) it is “inactive”; for `COc1ccc(C2Nc3ccccc3C(=O)N2Cc2ccccc2)cc1COc1ccc(C)cc1` (stereo not given) it is “inactive”.

For the compound `COc1ccc(N2C(=O)c3ccccc3NC2c2ccc(OC)c(Cn3nnc4ccccc43)c2)cc1` (stereo not given), the Potency result was “inactive”. `COc1ccc(C2Nc3ccccc3C(=O)N2Cc2ccccc2)cc1Cn1nnc2ccccc21` (stereo not given): the Potency entry was “inactive”. Turning to `COc1ccc(C2Nc3ccccc3C(=O)N2c2ccc(C)cc2)cc1COc1ccccn1` (stereo not given), the Potency entry is “inactive”.

For `COc1ccc(/C=N/NC(=O)c2ccn[nH]2)cc1COc1ccc(F)cc1`, the Potency result was “inactive”.

As for `COc1ccc2c(c1OC)C(=O)N1c3ccccc3C(=O)N(Cc3ccco3)C21` (stereo not given), the Potency entry was “inactive”. Same read-out and setting: in the case of `COc1ccc(N2C(=O)c3ccccc3NC2c2ccc(OC)c(COc3ccccn3)c2)cc1` (stereo not given) it was “inactive”.

With `CCOC(=O)c1cnc(-n2nc(C)cc2C)nc1-n1nc(C)cc1C`, the activation was -0.245% [at 0.00035 µM]. As to `COc1ccc(C(=O)N(Cc2ccccc2)Cc2ccccc2)c(O)c1`, the Potency was 25.1 µM (active). As to `Oc1ccccc1Cn1c(-c2ccccc2O)nc2ccccc21`, the activation was -0.344% [at 0.00035 µM]. On to `COc1ccc(CN(Cc2ccccc2)C(=O)c2ccc(OC)cc2O)cc1`, for which the Potency is 31.6 µM (active). With `CC1=CCC2C(=O)N(c3ccc(Br)cc3C)C(=O)C2C1` (stereo not given), the activation is 0.113% [at 0.00035 µM]. Turning to `CCCN1C(=O)c2ccccc2NC1c1ccc(OC)c(COc2ccc([N+](=O)[O-])c(C)c2)c1` (stereo not given), the Potency result was “inactive”. As for `NC(=O)c1nsc(C(=O)N(CC(=O)NC2CCCC2)Cc2ccc3c(c2)OCO3)c1N`, the Potency result is “inactive”. On the same count and under the same terms, the entry for `COc1ccc(N2C(=O)c3ccccc3NC23C(=O)N(C)c2ccccc23)cc1` (stereo not given) is “inactive”; for `CCCN1C(=O)c2ccccc2NC1c1ccc(OC)cc1O` (stereo not given) it is “inactive”. Still for that read-out and setting: the figure for `COc1ccc(CN(Cc2ccccc2)C(=O)c2ccccc2)cc1COc1ccc(NC(C)=O)cc1` is 8.91 µM (active); for `COc1ccc(C2Nc3ccccc3C(=O)N2Cc2cccc(C(F)(F)F)c2)cc1COc1ccc(NC(C)=O)cc1` (stereo not given) it is 4.47 µM (active). Take `COc1ccc(C=O)cc1COc1ccc(NC(C)=O)cc1`: the Potency entry is “inactive”. Still for that read-out and setting: the entry for `Nc1ccccc1C(=O)NCc1ccco1` is “inactive”. `CC1(C)CC2CC(C)(CN2S(=O)(=O)c2ccc(N)cc2)C1` (stereo not given): the activation is -0.162% [at 0.00035 µM].

As for `CCC(=O)Nc1ccc(OCc2cc(C3Nc4ccccc4C(=O)N3Cc3ccccc3)ccc2OC)cc1` (stereo not given), the Potency entry was “inactive”. As to `O=C1c2ccccc2NC(c2ccc3c(c2)OCO3)N1Cc1ccco1` (stereo not given), the Potency result is “inactive”. Turning to `Oc1ccccc1-c1cc(C(F)(F)C(F)F)nc(-c2ccccc2)n1`, the activation is 0.7% [at 0.00035 µM]. Regarding `COc1ccc2c(c1OC)C(=O)N1c3ccccc3C(=O)N(c3ccc(F)cc3)C21` (stereo not given), the Potency entry was “inactive”. The same measure, in the same setting: in the case of `COc1ccc(-c2nc3ccc(Cl)cc3c(=O)n2Cc2ccccc2)cc1COc1ccc(NC(C)=O)cc1` it was “inactive”.

(Values after PubChem BioAssay AID933 (National Center for Advancing Translational Sciences (NCATS), 2007).)
